Activity calls are given as the source filed them. How the source made its calls: active means hit-call score of the fitted dose curve at least 0.9, where 1 is the maximum; inactive means score below 0.9.

Read-out in the assay: Pyruvate Dehydrogenase Kinase 4 (PDK4), PDK4 (gene 5166)
Nature of the assay: LTEA_HepaRG_PDK4: Life Technologies and Expression Analysis (LTEA) Assay for Pyruvate Dehydrogenase Kinase 4 (PDK4) using HepaRG (AID 2283525). The note with it: mRNA level, 48 h; actives raise or lower the signal. The protocol:
LTEA_HepaRG is a cell based, multiplexed-readout assay that uses HepaRG, a human liver cell line, with measurements taken at 48 hours after chemical dosing on a 96-well plate.LTEA_HepaRG_PDK4 is one of 102 assay component(s) measured in the LTEA HepaRG cell culture assay. It is a marker of Diseases associated with PDK4 including Platelet Glycoprotein Iv Deficiency and Diabetes Mellitus, Noninsulin-Dependent.Data from the assay component LTEA_HepaRG_PDK4 was analyzed into 1 endpoint. This assay endpoint, LTEA_HepaRG_PDK4, was analyzed with bidirectional fitting relative to DMSO as the negative control and baseline of activity. Using a type of inducible reporter, measures of mRNA induction for gain or loss-of-signal activity can be used to understand regulation of transcription factor activity. To generalize the intended target to other relatable targets, this assay endpoint is annotated to the kinase intended target family, where the subfamily is serine/threonine kinase.
A total of 1060 chemcials from the ToxCast library were tested in eight-point concentration-response experiments. Cell culture and cytotoxicity assays were conducted at Thermo Fisher Scientific's Custom Services facility (Madison, WI). A single lot of human HepaRG cells (Thermo Fisher Scientific, Frederick, MD) was used for the cell culture experiments. 96-well format collagen type I coated plates of human HepaRG cells were prepared using established methods. Briefly, cryopreserved HepaRG cells were thawed, plated at a density of approximately 100,000 cells/well in HepaRG Thaw, Plate, and General Purpose media (HPRG770, Thermo Fisher Scientific), and incubated for 48 hours. 0.5% DMSO was selected as vehicle control to balance the requisite need of DMSO in HepaRG cultures to maintain differentiation (for example, baseline metabolism, proportions of hepatocytes vs. cholangiocytes), while enabling further hepatic receptor pathway activation (for example, PXR and CAR) in response to chemical exposure. 48 hours after plating, the culture medium was replaced with HepaRG Serum-Free Incudtion Media. Cells were exposed to each test chemical in duplicate and maintained in CO2 incubators for another 48 hours. Chemical plates were thawed to room temperature and 200x concentrations of treatment groups were prepared. 8-point conentration-reponse curves were made with the highest exposure at 100 uM, followed by half-log dilutions, all in 0.5% DMSO. Each test plate contained variouse controls, induction positive controls (1mM phenobarbital), cytotoxicity positive controls ([…] aflatoxin B1), vehicle controls (0.5% DMSO), and total lysis controls (0.5% DMSO). Cell morphology images were taken using an Essen IncuCyte FLR automated microscope, with six 96-well plates imaged in about 24 minutes. Images were captured and exported and JPEG files. Spent culture media was transfered to black-well plates for the LDH assay, and remaining media was sorted at -80 C for later use. Cells were treated with RLT buffer and frozen until shipped for gene expression analysis. Total RNA was isolated from the cell suspension in 75 uL of Buffer RLT (Qiagen, Germantown, MD 20874) by Quintiles/Expression Analysis (Durham, NC) using a custom isolation procedure. Total RNA from each plate well was transferred to a preamplification plate. Fluidigm's 96.96 Dynamic ArrayTM (Fluidigm, Amsterdam, the Netherlands) technology was used for gene expression analyses by quantitative reverse transcription polymerase chain reaction (qRT-PCR, performed by Quintiles/Expression Analysis, Durham, NC)89. Standard TaqManTM Assays (Applied Biosystems/ThermoFisher Scientific, Foster City, CA) were used to assess the expression of 93 genes selected based on their selectivity and sensitivity to important hepatic receptors known to be modulated by environmental chemicals; importance in human hepatocyte functionality; and hepatotoxicity. […]
Turning to `O=c1[nH]c2ccc(S(=O)CCN3CCC(Cc4ccc(F)cc4)CC3)cc2o1` (stereo not given), the AC50 was 14.7 µM (active). In the case of `O=C(O)CC(O)C(=O)O` (stereo not given), the outcome was inactive. As to `CCCCCCCCCCCCc1ccccc1`, the outcome was inactive. The same measure, in the same setting: the same measure for `Cc1ccc(O)cc1`: “inactive”; for `Nc1ccc(Nc2ccccc2)cc1`: “inactive”; for `CCCCCCCCCCCCCCCO`: “inactive”. Same read-out and setting: the entry for `C1N2CN3CN1CN(C2)C3` is “inactive”; for `Cn1c(=O)cc(Oc2ccc(F)cc2F)c2cnc(NCC(C)(C)O)nc21` it is “inactive”. Still for that read-out and setting: the same measure for `C=CCCCCCCCCC(=O)O`: “inactive”; for `O=C(O)CCN(C1(C(=O)NO)CCCC1)S(=O)(=O)c1ccc(Oc2ccc(F)cc2)cc1`: “inactive”. Take `CCc1cc(SCc2sc(-c3ccc(C(F)(F)F)cc3)nc2CN2CCN(c3ccc(OC)cc3)CC2)ccc1OCC(=O)O`: the AC50 is 92.2 µM (active). `Nc1cccc(N)c1`: the molecule was called inactive. For `Fc1ccccc1[C@@H](F)COC1CCC(Nc2ncnc3[nH]ncc23)CC1` (stereo not given in full), the AC50 was 11.7 µM (active). Take `NC(=O)NO`: the result was inactive. Same read-out and setting: the same measure for `CCOCCO`: “inactive”. Same read-out and setting: the same measure for `O=C1CCC(N2C(=O)c3ccccc3C2=O)C(=O)N1` (stereo not given): “inactive”. Take `Oc1ccc2c(c1)-c1ccccc1C2`: the AC50 is 25.2 µM (active). As to `COC(=O)CC(=O)OC`, the call was inactive.

As for `O=C(O)c1cccc(N(Cc2cccnc2)c2ccc(OC(F)F)c(OC(F)F)c2)c1`, the AC50 was 50 µM (active). Same read-out and setting: the same measure for `Cc1c(-c2cccnc2)c2ccccc2n1CCCCC(=O)O`: 27.6 µM (active).

Take `CC(=O)c1ccc2c(c1)[C@H](NC(=O)c1ccc(F)cc1)[C@@H](O)C(C)(C)O2`: the result was inactive. For `CCOc1cccc(-n2cc(C(=O)N3CCN(c4cc(C(=O)O)c5ccccc5c4)CC3)nc2-c2ccc(C)cc2)c1`, the AC50 is 89.3 µM (active). In the case of `CCOC(=O)c1ccc(C2CCC(NC[C@H](O)COc3ccc(O)c(NS(C)(=O)=O)c3)CC2)cc1` (stereo not given in full), the molecule was classed as inactive. Turning to `O=c1n(CC2CO2)c(=O)n(CC2CO2)c(=O)n1CC1CO1` (stereo not given), the outcome was inactive.

Take `COc1cccc(-c2ccc(/C=C\CN3CCCCCC3)cc2Cl)c1`: the AC50 was 74.1 µM (active). `CC(C)=CCCC(C)CCO` (stereo not given): the molecule was classed as inactive. On the same count and under the same terms, the entry for `O=C1OC(=O)C2C3C=CC(C3)C12` (stereo not given) is “inactive”. Take `CCCCCCc1ccc(O)cc1O`: the AC50 is 66.4 µM (active).

As for `CC(C)=CCC/C(C)=C/CO`, the result was inactive. On to `O=C(CCCCCCCCc1cccnc1)N1CCC(C=C(c2ccccc2)c2ccccc2)CC1`, for which the AC50 is 89.4 µM (active).

For `CN(C)c1ccc(Cc2ccc(N(C)C)cc2)cc1`, the call was inactive. The same measure, in the same setting: the entry for `COC(=O)c1c(Cl)c(Cl)c(C(=O)OC)c(Cl)c1Cl` is “inactive”.

Consider `CC[C@H]1OC(=O)[C@H](C)[C@@H](O[C@H]2C[C@@](C)(OC)[C@@H](O)[C@H](C)O2)[C@H](C)[C@@H](O[C@@H]2O[C@H](C)C[C@H](N(C)C)[C@H]2O)[C@](C)(O)C[C@@H](C)C(=O)[C@H](C)[C@@H](O)[C@]1(C)O`, for which the molecule was classed as inactive. For `CC1=CC(=O)CC(C)(C)C1`, the result was inactive. Same read-out and setting: the same measure for `CCOC(=O)CC(CC(=O)OCC)(OC(C)=O)C(=O)OCC`: “inactive”; for `C1=CCCC=CCCC=CCC1`: “inactive”; for `CC(=O)OCCC(C)C`: “inactive”. `CNS(=O)(=O)c1cc(C(=O)N2CCC(CCN3C4CCC3CC(n3c(C)nc5ccccc53)C4)(c3cccc(F)c3)CC2)c(Cl)cc1F` (stereo not given): the AC50 was 28.9 µM (active). As for `CCCCC(CC)COC(=O)CCCCCCCCC(=O)OCC(CC)CCCC` (stereo not given), the molecule was classed as inactive. In the case of `CCCC(=O)OCC`, the call was inactive.
